# In PubChem BioAssay (NCATS):
# “And” between values parts separate entries of the source, which are not always exact repeats. Equal entries are not always repeated. Records with an inconclusive call do not appear. The source made the active and inactive calls. The call rests on the fitted dose curve; in most records, active means well fitted cell-killing curve with a large enough effect; inconclusive means small, poorly fitted or top-dose-only effect, or effect the other way; inactive means flat fitted curve, though single readings scatter.
# Assay: qHTS assay for cell viability of HEK293 cells (AID 743288); further: nearly all actives have a fitted effect of over 50% in size
# Conditions: ATP luminescence (CellTiter-Glo), 18 h, stronger effect = lower value
# Excerpt: National Center for Advancing Translational Sciences [NCATS]
# NIH Chemical Genomics Center [NCGC]
# U.S. Environmental Protection Agency [EPA]
# National Institutes of Environmental Health Sciences [NIEHS]
# National Toxicology Program [NTP]
# U.S. Food and Drug Administration [FDA]
# The CellTiter-Glo Luminescent Cell Viability Assay (Promega, Madison, WI) is a homogeneous method to determine the number of viable cells in culture based on quantitation of the ATP present, which signals the presence of metabolically active cells. This cell viability assay was used to screen environmental chemicals in the Hek293 cell line.
# Tox21 Assay Protocol Summary:
# Cell viability after compound treatment was measured using a luciferase-coupled ATP quantitation assay (CellTiter-Glo viability assay, Promega, Madison, WI) in parental HEK293 cells. Total intracellular ATP content corresponds to the number of metabolically competent cells after compound treatment. The cells were dispensed at 2,000 cells/5 uL/well in 1,536-well white/solid bottom assay plates using a Flying Reagent Dispenser (Aurora Discovery, San Diego, CA). The cells were incubated a minimum of 5 h at 37 C, followed by the addition of 23 nL of compounds dissolved in DMSO, positive controls or DMSO only using a pintool work station (Kalypsys, San Diego, CA). The assay plates were incubated for 18 h at 37 C, followed by the addition of 5 uL/well of CellTiter-Glo reagent. After 30 min incubation at room temperature, the luminescence intensity of the plates was measured using a ViewLux plate reader (PerkinElmer, Shelton, CT).
# On the % scale 0 is the no-effect control and ±100 the full control effect.
row,Compound,max response
1,c1ccc(NNc2ccccc2)cc1,2.88% (inactive) and -1.77% (inactive)
2,CCN(N=O)C(N)=O,9% (inactive)
3,CCN(CC)CCO,-8.96% (inactive)
4,CC(Cl)CCl (stereo not given),-4.06% (inactive)
5,C=CC(=O)OCC(C)C,2.29% (inactive)
6,CC(C)(Cl)Cl,1.9% (inactive)
7,O=[N+]([O-])c1ccccc1CCl,2.01% (inactive)
8,CC(C)OS(C)(=O)=O,-1.94% (inactive)
9,CNC(=O)O/N=C/C(C)(C)S(C)=O (stereo not given),0.711% (inactive) and -4.36% (inactive)
10,Cl/C=C/Cl,-15.8% (inactive)
11,Nc1ccc(-c2ccc(N)c(Cl)c2)cc1Cl,-8.22% (inactive) and -17.1% (inactive)
12,Cc1cccc(C)c1N,-2.34% (inactive)
13,Oc1cc(Cl)cc(Cl)c1,3.49% (inactive)
14,Clc1cc(Cl)c(Cl)c(Cl)c1,-14.6% (inactive)
15,CC[N+](=O)[O-],0.073% (inactive)
16,O=C(O)c1cccc(Cl)c1,-0.932% (inactive)
17,c1ccc(C2CO2)cc1 (stereo not given),-9.74% (inactive)
18,CCCCNC(=O)n1c(NC(=O)OC)nc2ccccc21,-16.4% (inactive) and -17.6% (inactive)
19,[O-][Cl+2]([O-])O,-5.12% (inactive)
20,O=[N+]([O-])c1ccccc1O,0.38% (inactive)

row,Compound,max response
1,CC(C)[N+](=O)[O-],-8.31% (inactive)
2,Nc1ccc([N+](=O)[O-])cc1[N+](=O)[O-],2.24% (inactive)
3,ClCC(Cl)CCl,-3.69% (inactive) and -5.22% (inactive)
4,CC(C)CON=O,-12.6% (inactive)
5,O=C(Cl)c1ccccc1F,-8.76% (inactive)
6,C=CC(=O)OCC(CC)CCCC (stereo not given),1.71% (inactive) and -12.5% (inactive)
7,N#CCCC#N,-2.73% (inactive)
8,ClCC(Cl)Cl,-18.4% (inactive)
9,C=CC(=O)OCCO,-1.05% (inactive)
10,ClCCOCCCl,-0.0116% (inactive)
11,ClC=CCl,-11.1% (inactive)
12,Nc1ccc([N+](=O)[O-])cc1N,7.69% (inactive) and 2.35% (inactive)
13,Cc1ccc(N)cc1Cl,-1.75% (inactive)
14,N#C/C(N)=C(/N)C#N,-0.0232% (inactive)
15,Oc1ccc(Cl)c(Cl)c1,7.88% (inactive)
16,CCCCOCC1CO1 (stereo not given),-19.5% (inactive)
17,O=[N+]([O-])c1cc(Cl)c(Cl)c(Cl)c1,-14.7% (inactive)
18,Nc1c(Cl)cc([N+](=O)[O-])cc1Cl,7.25% (inactive) and -11.8% (inactive)
19,Oc1cc(Cl)ccc1Cl,5.28% (inactive) and -9.5% (inactive)
20,O=[N+]([O-])c1ccc(O)c([N+](=O)[O-])c1,-1.57% (inactive)
